This is an account of results in PubChem BioAssay (NCI).

The structures appear in SMILES notation. Compounds without any hit were thinned out: in the full panel of roughly 83,000, 20% have a hit.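 Step 1: grow cells in 96-well plates. Step 2: add test compound at a single concentration. Step 3: incubate 48 h. Step 4: record percent growth.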 The source made the active and inactive calls. How the source made its calls: active means growth percent below 10; inactive means the rest.

For the first assay, the system named is SK-MEL-2 melanoma. Briefly: NCI-60 one-dose screen, 48 h (100 = growth as untreated, 0 = no growth, -100 = all killed). The settings on record: 10 µM unless noted.
`FC(F)(F)c1ccc(Cn2cc(CSc3nc4ccccc4s3)nn2)cc1`: the growth is 95.6% (inactive). `COc1cc(OC)c2sc(-c3ccc(-n4cncc4-c4cc(OC)c(OC)c(OC)c4)cc3)nc2c1`: the growth was 55.4% (inactive). On the same count and under the same terms, in the case of `C#CCn1cnc2cnc(Nc3cccc(NC(=O)C=C)c3)nc21` it was 61.1% [6.25 µM] (inactive). On the same count and under the same terms, then `CC(=O)/C(=C/c1ccc([N+](=O)[O-])cc1)C(=O)c1ccccc1`, with 89.4% (inactive); and `CCOC(=O)/C=C1\S/C(=N\Nc2cc(=O)[nH]c3ccccc23)N(c2ccccc2)C1=O`, with 110% (inactive). Take `Cc1ccc(/C=C/C(=O)c2ccc(-n3cc(CN4CCN(c5cc6c(cc5F)c(=O)c(C(=O)O)cn6C5CC5)CC4)nn3)cc2)cc1`: the growth is 95.5% (inactive).

The subject of a further assay is EKVX NSCLC. The assay is described as above. As to conditions: 10 µM unless noted.
Regarding `CC(=O)OC[C@]12CC[C@@H]([C@@H](C)c3nnc(-c4ccncc4)o3)[C@@H]1[C@H]1CC[C@@H]3[C@@]4(C)CC[C@H](OC(C)=O)C(C)(C)[C@@H]4CC[C@@]3(C)[C@]1(C)CC2`, the growth is 69.3% (inactive). Same read-out and setting: then `CCN(CC)c1ccc(/C=N/NC(=O)Cc2ccc(Nc3ccnc(C(F)(F)F)c3)cc2)c(O)c1`, with 10.5% (inactive); and `Cc1cc2c(cc1C)N(C(=O)CCl)CC(=O)N2`, with 119% (inactive); and `C#CC#CC#CC#CC#CC#CC#CC#CC[C@@H]1OC[C@@H](COC(=O)O[C@@H](C(=O)O[C@H]2C[C@@]3(O)[C@@H](OC(=O)c4ccccc4)[C@@H]4[C@]5(OC(C)=O)CO[C@@H]5C[C@H](O)[C@@]4(C)C(=O)[C@H](OC(C)=O)C(=C2C)C3(C)C)[C@@H](NC(=O)c2ccccc2)c2ccccc2)O1`, with 35.2% (inactive). For `CCN1C(=O)N(CC)C2C1NN=c1s/c(=C\c3cnc(C)n3C)c(=O)n12` (stereo not drawn), the growth is 49.7% (inactive).

As to `C/C=C(\C)C(=O)N[C@H]1C(O)C[C@]2(C)C3CC[C@@]4(C)C(CC[C@@H]4C(C)N(C)C)C3CCC2C1O` (stereo partly drawn), the growth is 66% (inactive). On to `C#Cc1cccc(Nc2nc(C)nc3cc(NC(=O)CCl)ccc23)c1`, for which the growth was -58.8% (active).

For the compound `CSc1nn2c(-c3ccc4ccccc4c3)ccnc2c1C#N`, the growth is 33.5% (inactive). On the same count and under the same terms, in the case of `CCN(CC)CCCOc1ccc2ncnc(Nc3ccc(Oc4cccc(C(F)(F)F)c4)c(Cl)c3)c2c1` it was 23.4% (inactive); in that of `O=C1/C(=C\c2ccccn2)c2ccccc2N1c1c(Cl)cccc1Cl`, 27.2% (inactive); in that of `CCOC(=O)c1c(C)c2c(n1Cc1ccccc1)CSCC2=O`, 12.4% [100 µM] (inactive).

With `O=C(CN1CCN(c2cc3c(cc2F)c(=O)c(C(=O)O)cn3C2CC2)CC1)N/N=C/c1ccco1`, the growth was 97.8% (inactive). Still for that read-out and setting: in the case of `Clc1ccc(-c2cc(-c3ccccc3)nc(NCCNc3ccnc4cc(Cl)ccc34)n2)cc1` it was 88.4% (inactive); in that of `N#C/C(=C\C=C\c1ccc(-c2cc(Cl)ccc2Cl)o1)c1nc2ccccc2s1`, 80.2% (inactive).

For `COc1cc(OC)c(C(=O)C(CN(C)C)CN(C)C)cc1OC`, the growth is 20.3% (inactive). For `CCn1cc(CNc2ccc(C(=O)Nc3cc4cc(OC)c(OC)cc4c(C)n3)cc2)cn1`, the growth was 60.5% (inactive). On the same count and under the same terms, in the case of `N#Cc1c(-c2ccccc2)nc(SCc2nnc(-c3ccc(Cl)cc3)o2)[nH]c1=O` it was 95.5% (inactive); in that of `O=P(O)(O)OCC1OC(n2cnc3c(NCc4ccco4)ncnc32)C(O)C1O` (stereo not drawn), 48.6% (inactive); in that of `CCN(CC)CCCN1C(=O)c2c(c(C)c3c(oc4ccc(O)cc43)c2C)C1=O`, 101% (inactive).

For `O=[N+]([O-])c1ccc(-c2cn3nc(-c4c[nH]c5ccccc45)sc3n2)cc1`, the growth was 91.2% (inactive). In the case of `Cc1nc2ccccc2c(/C=C/c2ccccc2)c1C(=O)/C=C/c1ccccc1`, the growth is 45.9% (inactive). `O=C1Nc2c(C(=O)O)cccc2/C1=N/c1n[nH]c(=S)s1`: the growth was 77.6% (inactive).

Take `CC(=O)Oc1ccc(OC(C)=O)c2ccccc12`: the growth is 92.3% (inactive). `COC(=O)/C=C1/SC(=Nc2ccc([N+](=O)[O-])cc2)N(CCc2c[nH]c3ccc(O)cc23)C1=O`: the growth is 64.7% (inactive). `[2H]C([2H])([2H])Oc1ccc(F)cc1/C=C/C(=O)/C=C(/C=C/c1cc(F)ccc1OC([2H])([2H])[2H])OB(F)F`: the growth is 99.7% (inactive). Same read-out and setting: in the case of `Nc1c(C(=O)Nc2cccc(Cl)c2)sc2nc3c(cc12)CCCC3` it was 94.8% (inactive); in that of `NS(=O)(=O)c1ccc(C(=O)NN2C(=O)c3c(Br)c(Br)c(Br)c(Br)c3C2=O)cc1`, 99.7% (inactive).
